Common to all, as to experiment: PBM binding z-score (relative to random genomic background probes); higher = stronger binding; sequences stand for … in GC…GCGATTGACAGCGTAGAATGAAGG
The subject of experiment [1] is FXR:RXRa (NR concentration 270 nM, RXRa partner concentration 90 nM). A digest of the protocol: (§1)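 Random background probes are the reference for binding z-scores. These scores derive from regression-normalized fluorescence on custom Agilent 4×180K protein-binding microarrays incubated 1 h with ligand-free nuclear receptor dimers. Binding was detected with antibodies against each partner (one per run).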

The subject of experiment [2] is LXRa:RXRa (NR concentration 270 nM, RXRa partner concentration 90 nM). The essentials:
as §1

Experiment [3] concerns LXRa homodimer (NR concentration 270 nM). A digest of the protocol:
as §1

Experiment [4] relates to LXRb:RXRa (NR concentration 270 nM, RXRa partner concentration 90 nM). The essentials:
as §1

Experiment [5] relates to LXRb homodimer (NR concentration 270 nM). A digest of the protocol: as §1
The test system of experiment [6] is PPARa:RXRa (NR concentration 270 nM, RXRa partner concentration 90 nM). The essentials: as §1
The test system of experiment [7] is PPARg:RXRa (NR concentration 180 nM, RXRa partner concentration 90 nM). The essentials: as §1
Experiment [8] concerns PPARg:RXRa 270nM:90nM, anti-RXR (NR concentration 270 nM, RXRa partner concentration 90 nM). The essentials:
as §1

The test system of experiment [9] is PPARg:RXRa 30nM:10nM, anti-RXR (NR concentration 30 nM, RXRa partner concentration 10 nM). The essentials:
as §1

Experiment [10] relates to PPARg:RXRa 90nM:30nM, anti-RXR (NR concentration 90 nM, RXRa partner concentration 30 nM). The essentials:
as §1

The test system of experiment [11] is PPARg:RXRa DBDmut IVT, anti-RXR (DBD mutation: RXRa K156A/R161A, NR concentration 270 nM, RXRa partner concentration 90 nM). A digest of the protocol: as §1
The subject of experiment [12] is PPARg:RXRa IVT, anti-PPARg (NR concentration 270 nM, RXRa partner concentration 90 nM). A digest of the protocol: as §1
Experiment [13] has as its system PPARg DBDmut:RXRa IVT, anti-PPARg (DBD mutation: PPARg1 K132A/R137A, NR concentration 270 nM, RXRa partner concentration 90 nM). The essentials:
as §1

Experiment [14] relates to PPARg DBDmut IVT, anti-PPARg (DBD mutation: PPARg1 K132A/R137A, NR concentration 270 nM). A digest of the protocol:
as §1

The test system of experiment [15] is PPARg homodimer (NR concentration 180 nM). A digest of the protocol:
as §1

In experiment [16] the test system is PXR:RXRa (NR concentration 270 nM, RXRa partner concentration 90 nM). The essentials:
as §1

For experiment [17], the system named is PXR homodimer (NR concentration 270 nM). A digest of the protocol:
as §1

In experiment [18] the test system is RARa:RXR (NR concentration 270 nM, RXRa partner concentration 90 nM). A digest of the protocol: as §1
For experiment [19], the system named is RARa homodimer (NR concentration 270 nM). The essentials: as §1
Experiment [20] relates to RARb:RXRa (NR concentration 270 nM, RXRa partner concentration 90 nM). A digest of the protocol: as §1

Turning to TCATATAGGTAATCCAGGTGAAAGTCGGCATCTA, the PBM binding z-score in [1] was determined as 1.03; in experiment [2], 1.21; in experiment [3], 0.37; in experiment [4] it was 0.829; in [5], 0.397; in experiment [6] it was 2.4. Also, the PBM binding z-score is 1.87 in experiment [7]; 2.9 in [8]; 4.14 in [9]; 3.53 in [10]; 4.8 in [11]; 4.82 in experiment [12]. Also, the PBM binding z-score in [13] turned out to be 1.66; in experiment [14], 1.21; in [15] it was 1.69; in [16] it was 0.657; in [17], 0.114; in [18], 1.28. Also, the PBM binding z-score in experiment [19] amounted to 0.866; in experiment [20] it was 0.724.

Turning to TCGAGTAGGTTAGTCGGGGCATTCATCCAACATA, the PBM binding z-score in [1] is 0.0168; in experiment [2], -0.035; in experiment [3], 0.0686; in [4] it was 0.86; in [5] it was -0.262; in experiment [6] it was 0.795. In addition, the PBM binding z-score in experiment [7] turned out to be 0.0659; in experiment [8] it was 0.755; in [9], 1.55; in [10], 0.83; in [11] it was 2.52; in [12] it was 2.11. In addition, the PBM binding z-score in experiment [13] is 0.0178; in experiment [14], -0.145; in experiment [15] it was 0.384; in experiment [16] it was 0.279; in [17], 0.0478; in experiment [18], 0.5. The results for the PBM binding z-score in [19] and in [20] were -0.336 and 0.665, respectively.

On to AGAACGAGGGCACGCTGAGTTGTTAGCAGAGTAG, for which the PBM binding z-score in experiment [1] was 0.878; in experiment [2], 0.882; in experiment [3], -0.742; in [4] it was 0.17; in [5], -1.13; in experiment [6] it was 2.18. Moreover, the PBM binding z-score in experiment [7] came to 1.94; in experiment [8], 1.79; in experiment [9], 0.32; in [10], 1.16; in experiment [11], 4.03; in experiment [12] it was 3.92. Also, the PBM binding z-score is 0.505 in [13]; 0.0717 in experiment [14]; -0.208 in [15]; 0.851 in experiment [16]; -0.39 in [17]; 0.724 in [18]. For the same sequence, the PBM binding z-score was -0.521 in experiment [19] and 2.62 in experiment [20].

For the sequence CAAACTAGGTCAAGAGCTCAAAGTCCGCTTCCCG, the PBM binding z-score in [1] is 3.7; in experiment [2] it was 2.48; in experiment [3], 0.129; in experiment [4], 1.63; in experiment [5], 0.0048; in experiment [6], 4.61. In addition, the PBM binding z-score in experiment [7] came to 7.37; in experiment [8] it was 6.8; in experiment [9], 4.34; in experiment [10] it was 6.56; in experiment [11], 8.17; in experiment [12] it was 8.44. Moreover, the PBM binding z-score is 4.03 in [13]; 2.91 in experiment [14]; 2.57 in experiment [15]; 1.06 in experiment [16]; -0.169 in experiment [17]; 2.14 in experiment [18]. In addition, the PBM binding z-score in experiment [19] was 0.0982; in experiment [20], 3.99.

For ACTATTAGTTGAGACGCGGGCAACCGATAGGTTG, the PBM binding z-score was -0.0666 in [1]; -0.0998 in experiment [2]; -0.325 in experiment [3]; -0.488 in experiment [4]; 0.193 in experiment [5]; -0.624 in experiment [6]. Moreover, the PBM binding z-score is 0.371 in experiment [7]; -0.414 in experiment [8]; -0.25 in experiment [9]; -0.167 in experiment [10]; -0.288 in experiment [11]; -0.175 in [12]. For the same sequence, the PBM binding z-score in [13] is 0.481; in experiment [14], 0.188; in experiment [15] it was -0.291; in experiment [16], -0.299; in experiment [17], -0.208; in [18], -0.588. For the same sequence, the PBM binding z-score in experiment [19] is -0.0314; in experiment [20], 0.15.

Consider CCTAGTTAGTCAGGAGGTCACACACCGGATATGA, for which the PBM binding z-score in [1] was determined as 3.41; in experiment [2] it was 3.69; in experiment [3], 2.46; in experiment [4], 3.68; in [5] it was 1.17; in experiment [6] it was 4.29. The PBM binding z-score turned out to be 2.42 in experiment [7]; 3.19 in [8]; 1.24 in experiment [9]; 2.16 in experiment [10]; 1.08 in experiment [11]; 2.35 in [12]. Further, the PBM binding z-score in [13] was 1.22; in [14], 0.693; in [15], 3.69; in experiment [16], 4.33; in experiment [17], 1.96; in experiment [18], 4.59. In addition, the PBM binding z-score in experiment [19] is 2.45; in [20], 3.69.

Turning to ATACCAAGGTGATCGTGAGCTCGTTGATACTAAC, the PBM binding z-score was 0.125 in experiment [1]; -0.0736 in [2]; -0.322 in experiment [3]; 0.0963 in experiment [4]; -0.116 in experiment [5]; 0.174 in [6]. For the same sequence, the PBM binding z-score in experiment [7] was 0.373; in experiment [8], -0.151; in [9], -0.316; in [10], -0.0822; in experiment [11], 0.283; in [12], 1.08. In addition, the PBM binding z-score was 0.353 in experiment [13]; 0.874 in experiment [14]; 0.404 in [15]; -0.0195 in experiment [16]; -0.182 in [17]; 0.256 in experiment [18]. The PBM binding z-score was 0.0437 in experiment [19] and 0.555 in [20].

The values are drawn from the supplement of paper PMC6555819.
